Measured values reported in PubChem BioAssay (Tox21).
Inconclusive results are not listed. A number with no mark means an inactive call. Calls follow the shape of the full dose curve.

Test: p53 small molecule agonists, cell-based qHTS assay with human liver microsomes: qHTS cell viability counter screen (AID 1963579); also: nearly all actives have a fitted effect of over 45% in size
Conditions: p53RE-bla HCT-116 viability, ATP luminescence, 16 h, HLM; series mostly up to 66 µM; activity change, negative = cytotoxicity: at the top concentration
Excerpt: National Center for Advancing Translational Sciences [NCATS]
Division of Preclinical Innovation [DPI]
U.S. Environmental Protection Agency [EPA]
National Institutes of Environmental Health Sciences [NIEHS]
National Toxicology Program [NTP]
U.S. Food and Drug Administration [FDA]
p53, a tumor suppressor protein, is activated following cellular insult, including DNA damage and other cellular stresses. The activation of p53 regulates cell fate by inducing DNA repair, cell cycle arrest, apoptosis, or cellular senescence. The activation of p53, therefore, is a good indicator of DNA damage and other cellular stresses. […] The activation of the reporter gene under culture conditions can be detected by fluorescence intensity. This cell line was used to screen the Tox21 10K compound library in the condition of presence of human liver microsomes and to identify agonists that activate the p53 signaling pathway after in vitro metabolic activation (Ooka et al., Archive of Toxicology 96:1975-1987, 2022).
Tox21 Assay Protocol Summary:
The p53RE-bla cells were dispensed at 4,000cells/3ul/well in 1536-well black-clear bottom plates. After the assay plates were incubated at 37 C, 5% CO2 incubator for 5 hours, 23 nL of compounds dissolved in DMSO, positive controls or DMSO only was transferred to the assay plate. Following compound addition, 3 uL of human liver microsomes (XenoTech, Kansas City, KS) at final concentration of 0.5 mg/mL and 1uL of B-Nicotinamide adenine dinucleotide 2'-phosphate (NADPH) at final concentration of 0.5 mg/mL were transferred to the assay plate. The plates were incubated at 37 C for 16 hours. 1 uL of LiveBLAzer detection mixture was added to each well and the plates were incubated at room temperature in the dark for 2 h. Fluorescence intensity at 460 and 530 nm emission and 405 nm excitation were measured by an Envision plate reader. For cell viability readout that measures cytotoxicity, 4 ul/well of CellTiter-Glo reagent was added into the assay plates using a Flying Reagent Dispenser. After 30 min incubation at room temperature, the luminescence intensity in the plates was measured using a ViewLux plate reader.
% is scaled to controls: 0 for no effect and ±100 for the full control effect.

SMILES | activity change, negative = cytotoxicity
C/C(=N\[Si](C)(C)C)O[Si](C)(C)C | -0.932%
CC(=O)OCC(=O)[C@@]1(O)CCC2C3CCC4=CC(=O)CC[C@]4(C)C3[C@@H](O)C[C@@]21C (stereo not given in full) | 0.933% [at 30.3 µM]
COC(=O)[C@@H]1[C@H]2C[C@H]3c4[nH]c5ccccc5c4CCN3C[C@@H]2CC[C@@H]1O | 7.11% [at 30.3 µM]
CC(N)CCCC(C)(C)O (stereo not given) | 29.5% [at 30.3 µM]
CCC(C=O)CC | -0.739%
Cc1cc(C)n(CO)n1 | 7.81%
C=CC(=O)OCCCCCCCCCC | 0.741%
CC(C)=CCC/C(C)=C/CC/C(C)=C/CO | -5.85%
CCOc1cccc(N)c1 | 6.74%
CCOC(=O)Cn1c(=O)sc2cccc(Cl)c21 | 3.67%
C=C(C)C(=O)OCCN(CC)CC | -0.511%
O=S(=O)(O)c1ccc(Cl)cc1 | -10%
N[C@@H](CSCCCO)C(=O)O | -3.2% [at 13.5 µM]
O=C(NC1CCN(CCc2c[nH]c3ccccc23)CC1)c1ccccc1 | -5.84% [at 30.3 µM]
CCN[C@@H]1C[C@H](N)[C@@H](OC2OC(CN)=CCC2N)[C@H](O)[C@H]1O[C@H]1OC[C@](C)(O)[C@H](NC)[C@H]1O (stereo not given in full) | 1.03% [at 0.249 µM]
Cc1c(N)cccc1Cl | -0.0354%
CC(C)C/C=C(\C=O)c1ccccc1 | -5.75%
COc1c(N2C[C@@H]3CCCN[C@@H]3C2)c(F)cc2c(=O)c(C(=O)O)cn(C3CC3)c12 | -0.324% [at 30.3 µM]
O=C(O)c1ccc2cc(O)ccc2c1 | 3.44%
Cc1cccc(C)c1NC(=O)c1ccc(N)cc1 | 2.73% [at 30.3 µM]

SMILES | activity change, negative = cytotoxicity
Nc1ccc(Cl)cc1[N+](=O)[O-] | -7.26%
CC(C)=CCC1=C(O)c2ccccc2C(=O)C1=O | -20.7%
O=C1c2ccccc2C(=O)c2cc(O)ccc21 | -0.905%
C1CCN(CN2CCCCC2)CC1 | 0.309%
O=C(NCCN1CCOCC1)c1ccc(Cl)cc1 | 10.5% [at 30.3 µM]
CC(=O)CCc1ccc(O)cc1 | 3.6%
CC1(N)CCC(C(C)(C)N)CC1 (stereo not given) | 7.13%
COc1cc2nc(N3CCN(C(=O)C4CCCO4)CC3)nc(N)c2cc1OC (stereo not given) | -0.277% [at 30.3 µM]
C1=CCC(c2ccccc2)CC1 (stereo not given) | -1.9%
Oc1ccc(-c2ccc(O)cc2)cc1 | -17.2%
CCCCCCCCC(=O)Cl | -9.97%
O=Cc1ccccc1[N+](=O)[O-] | 0.676%
C=C(C)C(=O)OCCCCCCCCCCOC(=O)C(=C)C | -9.01%
Nc1c2c(nc3c1CCC3)CCCC2 | 7.33% [at 30.3 µM]
CCCCCCCCCC(=O)OCC | -3.03%
C=COC(=O)C(C)(CC)CCC(C)C (stereo not given) | 5.84%
C(=C/c1ccccc1)/c1ccccc1 | 0.808%
C/C=C(/C(=C/C)c1ccc(O)cc1)c1ccc(O)cc1 | 37.9% [at 30.3 µM]
CCC(CO)(CO)COCC(CC)(CO)CO | 4.16%
CCN(CC)CCNC(=O)c1cc(S(C)(=O)=O)ccc1OC | 14.4% [at 30.3 µM]
